Measured values published in the supplement of paper PMC7156485.
± gives the standard deviation of the averaged measurements.

Key:
Conditions in all cases: concentration: 10 µM; 24 h
HCC1569 [1] = experiment: cell number relative to DMSO (% of DMSO); higher = more cells (less growth inhibition / toxicity)
In short: (§1)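 Using 384-well plates with 800 cells per well in RPMI plus 10% FBS, HCC1569 and TDF cells were exposed to compounds at 10 µM, in triplicate, for 24 h at 37 °C. Imaging of six fields per well at ×10 followed H1.0 and DAPI staining. The reported quantity, H1.0 nuclear intensity or cell number, is a median of replicates given as percent of the plate control, and HCC1569 values were smoothed for positional effects.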

TDF [2] = experiment: as above
In short: as §1

TDF [3] = experiment: H1.0 immunofluorescence intensity relative to DMSO (% of DMSO); higher = stronger H1.0 induction, active = 120 or more
In short: as §1

HCC1569 [4] = experiment: H1.0 immunofluorescence intensity relative to DMSO (% of DMSO); higher = stronger H1.0 induction, active = 140 or more
In short: as §1
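Throughout, for H1.0 immunofluorescence intensity relative to DMSO: TDF is a line of transformed human dermal fibroblasts of mesenchymal origin.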
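Throughout, for cell number relative to DMSO: TDF denotes transformed human dermal fibroblasts of mesenchymal origin.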

Structure (SMILES)	cell number (HCC1569 [1])	cell number (TDF [2])	H1.0 immunofluorescence intensity (TDF [3])	H1.0 immunofluorescence intensity (HCC1569 [4])
CCCCCCC(=O)CCCCCCC=CCC(O)C(O)C(N)(CO)C(=O)O (stereo unspecified) [Myriocin]	100	92.4	99.4 (inactive)	87.9 (inactive)
CC(=O)C1=C(O)C2C3c4c[nH]c5cccc(c45)CC3C(C)(C)N2C1=O (stereo unspecified) [Cyclopiazonic acid]	95.5	90.8	100 (inactive)	101 (inactive)
CC1CCC2(NC1)OC1CC3C4CC=C5CC(O)CCC5(C)C4CCC3(C)C1C2C (stereo unspecified) [Solasodine]	102	97.4	100 (inactive)	89.2 (inactive)
Cl.O=C(O)Cc1cnc[nH]1 [Imidazole-4-acetic acid hydrochloride]	105	107	93 (inactive)	93.3 (inactive)
Br.CCCN1CCc2cc(O)cc3c2C1Cc1ccc(O)c(O)c1-3 (stereo not drawn) [R(-)-2,10,11-Trihydroxy-N-propylnoraporphine hydrobromide]	95.1	110	89.2 (inactive)	100 (inactive)
CCCCCCCCCCCCCCCCOCC(COP(=O)([O-])OCC[N+](C)(C)C)OC(C)=O (stereo unspecified)	96	98.3	99.6 (inactive)	102 (inactive)
NC(=O)CN1CCCC1=O [Piracetam]	99.5	99.2	92 (inactive)	103 (inactive)
CCCCCCCCC(=O)NCc1ccc(O)c(OC)c1 [N-Vanillylnonanamide]	76.7	81.3	107 (inactive)	160 (active)
C=C(C)C1Cc2c(ccc3c2OC2COc4cc(OC)c(OC)cc4C2C3=O)O1 (stereo unspecified) [Rotenone]	59.7 ± 1.6	16.2 ± 0.54	147 (active)	178 (active)
